Measured values published in PubChem BioAssay AID1845224 (National Center for Advancing Translational Sciences (NCATS), 2023).
Inconclusive results are not listed. Activity calls are given as the source filed them. The call rests on the fitted dose curve; in most records, active means well fitted curve in the direction sought with a large enough effect; inconclusive means small, poorly fitted or top-dose-only effect, or another doubt; inactive means no such curve, though single readings can be large or run the other way.

Tested on: NanoLuc luciferase (engineered Oplophorus gracilirostris luciferase)
Test: Confirmatory Nanoluciferase (NLuc) qHTS assay for identification of artifact compounds.
Conditions: secreted NLuc in S16 cell medium, luminescence, 5 min; series mostly up to 39 µM
Excerpt: PI: Alexander Tropsha Ph.D. UNC Eshelman School of Pharmacy University of North Carolina, Chapel Hill, North Carolina Hits from high-throughput screening (HTS) of chemical libraries are often false positives due to their interference with the assay detection technology. In response to this problem, we generated the largest publicly available library of chemical liabilities and developed a free webtool to predict HTS artifacts, both of which are described herein. More specifically, we generated, curated, and integrated HTS datasets for thiol reactivity, redox activity, and luciferase (firefly and nano) activity. Using these curated datasets, we developed and validated several Quantitative Structure-Interference Relationship (QSIR) models to predict nuisance behavior. […] These models were employed for virtual profiling of the National Center for Advancing Translational Science's (NCATS) in-house library, and 256 compounds for each assay were selected for the experimental validation of nuisance behavior. The BA for these external predictions ranged from 58 to 78% for compounds within the applicability domains of the models. […] The models developed in this study, along with aggregation models previously developed by our group (SCAM Detective) were implemented in "Liability Predictor," an online tool which may be used as part of chemical library design or for triaging HTS hits. Both the models and the curated datasets are publicly available at https://liability.mml.unc.edu/.
PROTOCOL TABLE SEQUENCE No. (e.g., 1, 2, 3, etc.); PARAMETER (e.g., Cells, Incubation, Reagent, etc.); VALUE; DESCRIPTION. 1; Reagent; 2 uL; Nanoluciferase media. 2; Compounds and control; 16 nL; Kalypsis pin tool (Wako USA) equipped with a 1536-well pin head. 3; Incubation; 15 min. 4; Reagent; 2 uL; Luciferase enzyme. 5; Incubation; 5 min. 6; Detection; Luminescence, ViewLux microplate reader. NOTES (numbers refer to Sequence numbers above) 1. Medium was collected from the culture flasks of NLuc-expressing S16 cells (80% confluent) prior to cell plating, filtered through a 0.22um filter, and frozen at -20C prior to use. Media was diluted (1:55) and 2 uL was dispensed into all wells of a 1536-well assay plate (solid-bottom white plate; Greiner Bio One, Monroe, NC). 2. A Wako Pin-tool (Wako Automation, Richmond, VA) was used to transfer 16 nL of compounds (consisting of 7-plates in qHTS format, final concentration range 18.3 nM to 114 uM) or control Cilnidipine (final concentration range 623 nM to 80 uM). 3. 15 min. incubation at room temperature protected from light. 4. 2 uL of NLuc substrate (1:100 in Nano-Glo luciferase buffer; Nano-Glo luminescence assay, Promega, Madison, WI) was dispensed for a final assay volume of 4 uL. 5. Plates were centrifuged (121xg, 15 seconds) and incubated for 5 minutes. 6. Samples were read for luminescence on a ViewLux CCD imager (PerkinElmer). Data were normalized to no-enzyme (0% activity) and no-inhibitor (DMSO; 100%) controls and the resulting percent inhibition data were fitted to a 4-parameter Hill equation using NCATS in-house software.
Potency means the concentration at half of the fitted maximal effect.

Potency, active:
Cc1oc(-c2cccc(Br)c2)nc1CSc1nc2ncccc2[nH]1 8.64 µM

Potency, inactive:
O=C(Nc1cc(-c2ccc(F)c(F)c2)no1)c1ccccc1F, O=C(CSc1ccnc(=O)[nH]1)NCc1ccc(F)cc1, COc1ccc(-n2nc(C(=O)Nc3cccc(C)n3)c3c4ccccc4n(C)c3c2=O)cc1, CCC1Oc2ccccc2N(CC(=O)NCc2ccc(C)cc2)C1=O (stereo not given), CC(=O)Nc1ccc(Nc2nc3ccc(C)cc3n3nnnc23)cc1, CCN(CCCNC(=O)CSc1cc(=O)n(C)c2ccccc12)c1ccccc1, Cc1cc2oc(=O)cc(C)c2c2occ(-c3ccc(Cl)cc3)c12, CCOC(=O)c1c(S(=O)(=O)N2CCCC(C(=O)NCc3ccc(F)cc3)C2)c(C)n(CC)c1C (stereo not given), CNS(=O)(=O)c1cn(CC(=O)N2CCN(c3ccc(C(C)=O)cc3)CC2)cc1S(=O)(=O)NC, CC1(C)OC2CC(=O)OCC23C1CC(=O)C1(C)C3CC[C@@]2(C)[C@H](c3ccoc3)OC(=O)C3OC312 (stereo not given in full), COc1ccc(OC(=O)c2nc(SCc3ccccc3F)ncc2Cl)cc1, COc1ccc(-c2noc(N3CCC(C(=O)N4CCN(c5cccc(C)c5C)CC4)CC3)n2)cc1, C[C@@H]1C[C@H]2[C@@H]3CCC4=CC(=O)C=C[C@]4(C)[C@@]3(F)[C@@H](O)C[C@]2(C)[C@@]1(O)C(=O)CO, O=c1c2ccccc2nc2sc(Nc3ccc(Br)cc3)nn12, CC(C)[C@@H](C)/C=C/[C@@H](C)[C@H]1CC[C@H]2/C(=C/C=C3\C[C@@H](O)CC[C@@H]3C)CCC[C@]12C, Cc1cccn2c(=O)c3cc(C(=O)NCc4ccccc4)c(=N)n(CCOCCO)c3nc12, COc1ccc(-c2c3c(=O)n(C)c(=O)n(C)c3c3n2-c2ccccc2NC3c2ccccc2OC)cc1 (stereo not given), COc1ccc(C2Nc3ccccc3C(=O)N2CC(C)(C)C)cc1COc1ccc(NC(C)=O)cc1 (stereo not given), COc1ccc(NC(=O)Cn2c(=O)n(CCc3ccccc3)c(=O)c3c4c(sc32)CCCC4)cc1, Cc1ccc(-c2nc(=Nc3ccccc3)sn2-c2ccccc2)cc1, CN(C)C=O, COc1ccc(CC(N)C(=O)N[C@H]2[C@@H](O)[C@H](n3cnc4c(N(C)C)ncnc43)O[C@@H]2CO)cc1 (stereo not given in full), COc1ccc(NC(=O)CSc2c3c(nc4ccccc24)CCC3)cc1Cl, COC(=O)c1scc(-c2ccc(C)cc2)c1S(=O)(=O)Nc1cc(Cl)ccc1C, CCc1cccc(C)c1NC(=O)Cn1c(=O)n(-c2ccc(C)cc2)c(=O)c2c1cnn2C, COc1ccc(NC(=O)c2csnn2)cc1Cl, COc1cccc(CNS(=O)(=O)c2cnc(N)nc2)c1, CCOc1ccccc1NC(=O)Cn1c(=O)n(CCCC(=O)NCc2ccc(C)cc2)c(=O)c2ccccc21, CCCCn1c(SCC(=O)Nc2ccc(F)cc2)nc2c(sc3ccccc32)c1=O, CCN(CC)CCNC(=O)c1nn(C)c2c1CS(=O)(=O)c1ccccc1-2, Cc1cc(C)cc(-n2c(SCC(=O)N3CCCCCC3)nc3c([nH]c4ccccc43)c2=O)c1, CCCC(=O)Nc1cc2nn(-c3ccccc3)nc2cc1C, O=C(Nc1ccc2oc(-c3cccnc3)nc2c1)c1cc2ccccc2o1, O=C(Nc1ccccn1)c1sc2ccc([N+](=O)[O-])cc2c1Cl, COc1ccc(Cn2c(CCC(=O)Nc3cc(C)cc(C)c3)nc3cccnc32)cc1, Clc1ccc(CNc2cc(-c3ccc4c(c3)OCO4)ncn2)cc1, O=C(Nc1nnc(-c2ccco2)o1)c1ccc(Cl)c(Cl)c1, O=C(NCCC1=CCCCC1)c1ccc2c(c1)N(Cc1cccc(Cl)c1)C(=O)c1ccccc1S2=O (stereo not given)

Activity change, negative = inhibition, inactive:
CC(C)C[C@H](NC(=O)[C@H](Cc1ccccc1)NC(=O)CNC(=O)CNC(=O)[C@@H](N)Cc1ccc(O)cc1)C(=O)N[C@@H](CCCN=C(N)N)C(=O)N[C@@H](CCCN=C(N)N)C(=O)N[C@@H](CCC(N)=O)C(=O)N[C@@H](Cc1ccccc1)C(=O)N[C@@H](CCCCN)C(=O)N[C@H](C(=O)N[C@H](C(=O)N[C@H](C(=O)O)[C@@H](C)O)C(C)C)C(C)C 9.86% [at 4.32 µM]
